# A selection: hits, their analogues and other compounds. The true share with any hit is near 7.3%.
# SMN2 splice up: increases expression of the SMN2 splice variant | HEK293 SMN2-luciferase splicing reporter, luminescence, 30-36 h | Potency, µM (doses to about 46.1 µM), inactives show top-dose activity change, positive = activation, hits mostly activators | 2.8% of 210,000 active | AID 1458; note: % of control where 0% means no effect; nearly all actives have a fitted effect of over 55% in size
#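 HEK293 cells carry an SMN2 […]–luciferase reporter in which exon 7 inclusion puts luciferase in frame. Cells were plated 10-12 h before compound addition, then incubated 30-36 h at 37C. ONE-Glo luminescence was read; sodium butyrate at 4.5 mM final served as control.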
# Rab9 promoter act: activates the Rab9 promoter | AID 485297 | 2.8% of 320,000 active | Huh7 Rab9 promoter-luciferase reporter, luminescence, 24 h | Potency, µM (doses to about 9.22 µM), for the others: at the highest dose activation, negative = inhibition, hits mostly activators; note: % of control where 0% means no effect; nearly all actives have a fitted effect of over 60% in size
#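 Steps: seed 1500 Huh7 Rab9-luc cells per well, rest 2 h at 37 °C; add compound in DMSO; incubate 24 h; add luciferase reagent, 10 min ambient; read luminescence.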
# NPC1 promoter act: NPC1 promoter activation. Huh7 NPC1 promoter luciferase reporter, 24 h. Potency, µM (highest dose often 9.22 µM), without a hit: at the top dose activation, actives largely listed as activators. 2.4% of 320,000 active; note: % of control where 0% means no effect; nearly all actives have a fitted effect of over 60% in size
#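 Cells: Huh7 expressing luciferase under the NPC1 promoter, 1500/well. Seeded 2 h, compound added, incubated 24 h at 37 °C. Luciferase reagent, 10 min ambient, then luminescence.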
# uPA generation: blocks generation of uPA at the cell surface; AID 540303; cell surface uPA generation assay, qHTS; Potency, µM (titrated, usually from 38.3 µM), for the others: at the highest dose activity change, negative = inhibition, actives largely listed as inhibitors; 0.31% of 330,000 active; active = well fitted inhibition curve with a large enough effect; inconclusive = small, poorly fitted or top-dose-only effect; inactive = no such curve, though single readings can be large or run the other way; tested in mouse RAW 264.7 cells; note: % is set by controls: 0 for no effect and ±100 for the full control effect; nearly all actives have a fitted effect of over 55% in size
# ELG1 genotox: induces genotoxicity in HEK293T cells with luciferase-tagged ELG1 | AID 504466 | HEK293T ELG1-luciferase reporter, luminescence, 16 h | 1.3% of 330,000 active | Potency, µM (doses to about 46 µM), inactives show at the top dose activity change, positive = activation, usual class: activators; note: % of control where 0% means no effect; nearly all actives have a fitted effect of over 60% in size
#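 HEK293T cells expressing luciferase-tagged ELG1 were exposed to compound or DMSO vehicle for 16 hr at 37 °C and 5% CO2. Luciferase activity was then measured with ONE-Glo after 30 min at room temperature.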
# FLuc counter: firefly luciferase modulation, counter-screen for miR-21 project. P08659. purified FLuc, Km substrates, luminescence inhibition. Potency, µM (series often up to 57.5 µM), without a hit: at the top dose activity change, negative = inhibition, hits mostly inhibitors. 6.9% of 360,000 active. AID 588342;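 note: plate controls were vehicle for no effect and reference inhibitor for full effect; nearly all actives have a fitted effect of over 55% in size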
# Target sequence (P08659 whole entry, looked up): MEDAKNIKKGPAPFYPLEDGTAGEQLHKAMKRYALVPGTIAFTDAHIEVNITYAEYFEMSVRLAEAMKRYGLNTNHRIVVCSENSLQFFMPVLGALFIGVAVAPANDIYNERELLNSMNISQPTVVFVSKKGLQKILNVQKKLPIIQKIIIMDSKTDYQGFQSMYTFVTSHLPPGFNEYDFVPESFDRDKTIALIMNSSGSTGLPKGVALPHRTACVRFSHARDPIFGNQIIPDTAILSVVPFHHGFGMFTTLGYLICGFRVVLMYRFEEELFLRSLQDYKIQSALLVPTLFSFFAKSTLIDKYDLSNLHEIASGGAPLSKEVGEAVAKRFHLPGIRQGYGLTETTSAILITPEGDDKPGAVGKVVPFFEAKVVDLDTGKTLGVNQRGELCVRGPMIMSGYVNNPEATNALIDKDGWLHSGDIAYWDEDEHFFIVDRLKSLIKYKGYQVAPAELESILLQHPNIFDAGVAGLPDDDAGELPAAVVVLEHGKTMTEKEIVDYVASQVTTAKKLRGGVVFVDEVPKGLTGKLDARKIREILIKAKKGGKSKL
#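 Purified P. pyralis luciferase, 10 nM final, with Km-level 10 uM D-luciferin and 10 uM ATP in 50 mM Tris acetate pH 7.5, 10 mM Mg acetate, 0.01% Tween-20, 0.05% BSA; 6-point qHTS titration about 60 µM downward; luminescence read.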
# An asterisk follows results filed as active; ? = inconclusive; . = no result shown; [ ] = remark or other dose. Unless noted, calls come from the whole dose curve; as a rule, active = well fitted curve in the direction sought with a large enough effect; inconclusive = small, poorly fitted or top-dose-only effect, or another doubt; inactive = no such curve, though single readings can be large; an effect the other way counts as inactive or inconclusive. Potency is the fitted concentration of half-maximal effect.
SMILES,SMN2 splice up,Rab9 promoter act,NPC1 promoter act,uPA generation,ELG1 genotox,FLuc counter
O=C(NC(Cc1ccccc1)c1nc2ccccc2[nH]1)c1ccc(Cl)c([N+](=O)[O-])c1 (stereo not given),.,9%,-1%,4%,-2%,-8%
COc1ccc(-c2nc(C)c(CCNC(=O)c3cccs3)s2)cc1,.,.,.,.,.,27µM*
Cc1cc(F)ccc1-n1nnc(C(N)=O)c1C,3%,.,.,.,.,1%
CCOC(=O)c1cccc(NC(=O)c2cccs2)c1,-11%,18%,27%,-4%,?,21µM*
Cc1ccc(Sc2cc(C)nc(-c3ccccn3)n2)cc1,.,5%,21%,1%,6%,17µM*
CCn1c(SCC(=O)Nc2ccc3c(c2)OCCO3)nnc1-c1cccnc1,.,16%,3%,7%,2%,24µM*
O=C1CCC2S/C(=C/Nc3ccc(C(F)(F)F)cc3)C(=O)N12 (stereo not given),-80%,-38%,-30%,-5%,-13%,15µM*
Clc1ccccc1CSc1cc2c(nn1)-c1ccccc1CC2,20µM*,2.5µM*,?,3%,?,5.4µM*
CC1(C)Cc2nc3sc4c(=O)n(CC(=O)NCc5ccco5)cnc4c3cc2CO1,13%,25%,-6%,.,?,?
OCCNCCCCOc1ccc(OCc2ccccc2)cc1,16µM*,3.5µM*,?,-5%,?,11µM*
CN(C(=O)CSc1nnc(-c2ccccc2)o1)c1c(N)n(Cc2ccccc2)c(=O)[nH]c1=O,14%,-13%,-7%,1%,0%,-4%
CCCCn1nc(C(=O)N[C@@H](CCSC)c2nc3ccccc3[nH]2)c2ccccc2c1=O,-11%,.,.,9%,.,?
O=C(N/N=C/c1cc(Cl)ccc1O)c1ccccc1Br,.,-24%,-25%,4.5µM*,16%,?
COc1cc(NC(=O)CN(C)S(=O)(=O)c2ccc3c(c2)CC(C)N3C(C)=O)cc(OC)c1OC (stereo not given),.,-8%,2%,-1%,-7%,4%
CCc1ccc(NC(=O)Cn2c(=O)n(CCC(=O)NCCc3ccc(OC)c(OC)c3)c(=O)c3ccccc32)cc1,-6%,.,.,.,.,0%
CCC(=O)[C@@H](c1ccccc1)c1ccccn1,-9%[9.22 µM],.,.,.,.,.
O=C(Nc1cccc(-c2cnc3ccccc3n2)c1)c1ccccc1,-9%,17%,4%,.,15%,-13%
NC(Cc1ccccc1)=NCC(=O)O,-7%[9.22 µM],.,.,.,.,.
COc1ccccc1NC(=O)c1ccc(-c2ccccc2[N+](=O)[O-])o1,8%,?,?,-2%,-14%,11µM*
Cc1ccc(S(=O)(=O)Oc2ccc(/C=C3/C(=N)N4C(=NC3=O)SN=C4S(C)(=O)=O)cc2)cc1,.,5%,0%,1%,8%,-8%
CCC(C)[C@H](NC(=O)NC1CCCc2ccccc21)C(=O)O (stereo not given in full),-3%,0%,-1%,.,0%,0%
CC(=O)N=C(N)Sc1nc2ccccc2[nH]1,13µM*,4µM*,2.5µM*,-4%,?,15µM*
O=C(Nc1nnc(SCc2ccccc2)s1)c1cccs1,?,21%,24%,0%,15µM*,?
Cc1ccc(C(=O)COC(=O)c2cccs2)cc1,?,0.45µM*,0.79µM*,1%,?,0.15µM*
COc1ccccc1CNC(=O)C(=O)c1cn(CC(=O)N2CCCC2)c2ccccc12,.,6%,17%,-1%,3%,?
SMILES,SMN2 splice up,Rab9 promoter act,NPC1 promoter act,uPA generation,ELG1 genotox,FLuc counter
O=C(N/N=C/c1cc(Br)cc(Br)c1O)c1cccc(N2CCCC2=O)c1,.,-3%,-3%,2%,10%,?
Brc1ccc(-c2cn3cccnc3n2)cc1,7.9µM*,2.2µM*,?,-2%,2.9µM*,8.5µM*
COc1ccc(Nc2ncnc3ccccc23)cc1,11µM*,2.8µM*,3.2µM*,-6%,14%,15µM*
N#CCCN1CCN(C(=S)c2ccc(-c3ccc(Cl)cc3)o2)CC1,-16%,25%,16%,0%,?,21µM*
O=C(Cn1c(=O)oc2ccccc21)NCCc1ccccc1Cl,-7%,0%,-1%,-2%,1%,-4%
Cc1cc(C)cc(N(CC(=O)Nc2ccc(-c3nc4ccc(C)cc4s3)cc2)S(C)(=O)=O)c1,3%[1.84 µM],?,?,0%,?,5.4µM*
COCCNC(=O)COc1ccc(C)cc1C(=O)c1cc(C#N)c(=O)n(C2CC2)c1,-8%,19%,-2%,-1%,-4%,3%
COc1ccc(/C=C/C(=O)Nc2ccccc2C(F)(F)F)cc1,?,?,?,6%,10%,?
O=C(c1cc2c(=O)oc3ccccc3c2s1)N1CCOCC1,10%,22%,18%,-5%,1%,17µM*
COc1ccc(Nc2nc(-c3ccc(OC)cc3)cs2)cc1,?,1.6µM*,3.2µM*,7%,?,?
Cc1ccnc(NC(=O)c2cccc(S(=O)(=O)N3CCOCC3)c2)c1,.,13%,0%,-2%,?,17µM*
CCC(C)NC(=O)c1sc2nc(C)c(C(=O)Nc3ccc(C)cc3C)c(-c3ccc(NC(C)=O)cc3)c2c1N (stereo not given),-12%,.,.,.,.,-9%
O=C(O)COc1ccc(NC(=O)c2ccc(NC(=O)c3ccco3)cc2)cc1,0%,10%,2%,1%,-1%,?
CC(=O)Nc1nc2cc3c(cc2s1)OCCO3,.,1.4µM*,1.6µM*,-13%,?,7.6µM*
COc1cc(C2C(C#N)=C(N)N(N(C)C)C3=C2C(=O)CCC3)ccc1O (stereo not given),.,-3%,0%,4%,-1%,-3%
Cc1ccc2nc(-c3ccc(NC(=O)COC(=O)c4ccco4)cc3)sc2c1,2.2µM*,0.32µM*,0.45µM*,-18%,2.9µM*,11µM*
COc1ccc(O)cc1,-11%,.,.,6.3µM*,10%,.
CCc1cnc2c(c1SCC(=O)NCc1ccccc1)c(=O)n(C)c(=O)n2C,.,.,.,.,.,-4%
COCCCN=C1NN=C(c2cc(C)n(-c3ccccc3F)c2C)CS1,16%,0.32µM*,?,6.3µM*,-9%,2.4µM*
CCc1ccc(-c2ccc(SCC(=O)NCC3CCCO3)nn2)cc1 (stereo not given),14µM*,?,?,-11%,9%,3.4µM*
CCOc1ccc(C(=O)Nc2cccc(NC(=O)c3ccc(C(C)(C)C)cc3)c2)cc1Br,?,.,.,.,.,1.5µM*
CCOC(=O)C1CCN(C(=O)Cn2ncc3c4ccccc4n(Cc4ccccc4F)c3c2=O)CC1,14%,.,.,.,.,3%
O=C(O)CCC(=O)Nc1nc2ccccc2s1,-10%,-4%,-5%,-2%,0%,-13%
Cc1nn(-c2ccccc2)c2c1N(CCCC(=O)NCc1ccc(N(C)C)cc1)C(=O)CS2,.,.,.,.,.,-3%
CCOC(=O)Cc1csc(NC(=O)/C=C\c2ccccc2Cl)n1,.,?,27%,-11%,8%,1.5µM*
Cc1ccc(OCC(=O)N2CCc3ccccc32)cc1,14µM*,3.5µM*,2.8µM*,-8%,16µM*,2.7µM*

# High-throughput results (PubChem BioAssay)
